About 83,000 compounds went through this panel and 20% of them were active in at least one assay; those are over-represented in the sample as a whole.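 Compound tested at a single concentration for 48 hours in 96-well plates; a percent growth value below 10 was scored as active.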 Values without a mark were called inactive. Calls of active or inactive are those of the source.
Assays:
Experiment in all cases: NCI-60 one-dose screen, 48 h (100 = growth as untreated, 0 = no growth, -100 = all killed)
Conditions in all cases: 10 µM unless noted
DU-145 prostate = system: DU-145 prostate
K-562 leukemia = system: K-562 leukemia
MALME-3M melanoma = system: MALME-3M melanoma
MDA-MB-231 breast = system: MDA-MB-231 breast
RXF 393 renal = system: RXF 393 renal
SF-268 CNS = system: SF-268 CNS
SF-295 CNS = system: SF-295 CNS
SF-539 CNS = system: SF-539 CNS
M14 melanoma = system: M14 melanoma
HCT-15 colon = system: HCT-15 colon
HT29 colon = system: HT29 colon
SNB-75 CNS = system: SNB-75 CNS
U251 CNS = system: U251 CNS
PC-3 prostate = system: PC-3 prostate
SK-MEL-5 melanoma = system: SK-MEL-5 melanoma
LOX IMVI melanoma = system: LOX IMVI melanoma
SK-MEL-28 melanoma = system: SK-MEL-28 melanoma
UACC-62 melanoma = system: UACC-62 melanoma
UACC-257 melanoma = system: UACC-257 melanoma
SNB-19 CNS = system: SNB-19 CNS

SMILES | growth (DU-145 prostate) | growth (K-562 leukemia) | growth (MALME-3M melanoma) | growth (MDA-MB-231 breast) | growth (RXF 393 renal) | growth (SF-268 CNS) | growth (SF-295 CNS) | growth (SF-539 CNS) | growth (M14 melanoma) | growth (HCT-15 colon) | growth (HT29 colon) | growth (SNB-75 CNS) | growth (U251 CNS) | growth (PC-3 prostate) | growth (SK-MEL-5 melanoma) | growth (LOX IMVI melanoma) | growth (SK-MEL-28 melanoma) | growth (UACC-62 melanoma) | growth (UACC-257 melanoma) | growth (SNB-19 CNS)
CCC(=O)OCc1cccc(OC)c1 | 111% | 62.4% | 116% | 97.4% | 103% | 107% | 104% | 98% | 96.3% | 92.2% | 90% | 59.7% | 93.2% | 86.5% | 104% | 92.1% | 107% | – | – | –
O=C(O)c1cccc2c1-c1ccccc1C2=O | 114% | 119% | 85.8% | 96% | 90.4% | 105% | 96.6% | 97.9% | 94.5% | 95.7% | 103% | 86.8% | 95.7% | 94% | 102% | 97.5% | 109% | 90.1% | – | –
CCOC(=O)c1cnc2ccc(OC)cc2c1Nc1cccc(S(=O)(=O)NC)c1 | 102% | 92.8% | 105% | 100% | -4.54% (active) | 86.2% | 54.7% | 50.1% | 115% | 82.3% | – | – | 71.6% | 95.3% | 100% | 99.1% | 85.9% | 103% | 112% | 89%
COc1ccc(/C=C/C(=O)c2ccc(NC(=O)c3cc4cc5ccccc5nc4s3)cc2)cc1OC | 106% | 80.6% | 98.6% | 91.6% | 111% | 98.9% | 99.4% | 99.7% | 98.9% | 104% | – | – | 103% | 94.4% | 93.5% | 94% | 105% | 96.9% | 108% | 98.8%
CN(C)c1ccc(/C=C\C2=[N+](C)c3ccccc3C2(C)C)cc1 | 16.3% | 90.8% | 20.8% | 23% | 37.3% | 6% (active) | -23.9% (active) | 22.1% | 18% | 63.2% | 10.5% | 31.3% | 11% | -4.73% (active) | 3.41% (active) | 16.1% | 37.5% | 15.9% | – | –
CC1=NNC(=O)C1C (configuration not stated) | 104% | 97.3% | 467% | 109% | 90.5% | 107% | 110% | 111% | 96.8% | 98.7% | 109% | 91.4% | 105% | 108% | 103% | 99% | 106% | 94.5% | – | –
O=C1C=CC(=O)N1c1ccc(Cc2ccc(N3C(=O)C=CC3=O)cc2)cc1 | 111% | 66.4% | 88.2% | 90.3% | 106% | 118% | 121% | 93.4% | 96.8% | 91.1% | 133% | 164% | 96.8% | 91.2% | 96.3% | 96.1% | 120% | 83.7% | – | –
CCOC(=O)C(C#N)C1CCCCC1 (configuration not stated) | 104% | 79.3% | 95.6% | 81.3% | 99.3% | 91% | 93.5% | 122% | 101% | 95.9% | 108% | 97.9% | 93.8% | 80.7% | 103% | 92.4% | 108% | 75.6% | – | –
CNc1cc2nc3cc(NC)c(C)cc3cc2cc1C | 18.5% | 21.1% | 41.3% | 28.7% | 11.9% | 11.3% | 10% | 10.4% | 24.8% | 11.1% | – | 16.5% | 9.07% (active) | 18.2% | 35.7% | 6.5% (active) | 46% | 45.7% | 29.2% | –
CCN(CC)CC(O)c1cc(-c2ccc(Cl)cc2)nc2c(C)c(Cl)ccc12 (configuration not stated) | -71.1% (active) | -75.3% (active) | -64% (active) | -82.2% (active) | -86.4% (active) | -29.5% (active) | -76.8% (active) | -98.6% (active) | -98.5% (active) | -86.9% (active) | – | -39.7% (active) | -93.5% (active) | -68.4% (active) | -96.6% (active) | -94.7% (active) | -85.5% (active) | – | -80.8% (active) | –
COC(=S)SCN(CSC(=S)OC)c1ccc(Cl)cc1 | 110% | 90.1% | 75.1% | 66.1% | 95.3% | 94.2% | 84.8% | 84.8% | 77% | 86.3% | 102% | 58.9% | 90.9% | 99.3% | 83.6% | 73.4% | 102% | 58% | – | –
CC(=O)O[C@H]1CC[C@]2(C)[C@H]3CC[C@@H]4[C@H]5[C@H](C(C)C)CC[C@]5(C(=O)OCC(CO)(CO)N=C(N)N)CC[C@@]4(C)[C@]3(C)CC[C@H]2C1(C)C | 37.4% | -26.7% (active) | 17% | 42.1% | 40.6% | 77.6% | 100% | 86.4% | 73.4% | 10.4% | – | – | -96.4% (active) | 41.2% | 81.2% | -48.8% (active) | 84.9% | 86.8% | 90.2% | 58.5%
CCCCCCCCCCNC(=O)CCl | 91.1% | 85.3% | 87.9% | 90.4% | 75.3% | 82.2% | 102% | 84.1% | 83.9% | 72.4% | – | 45.5% | 69.8% | – | 72.9% | 50.9% | 105% | 73.8% | 84.3% | –
COc1cccc(/C=C\C(=O)c2ccccc2)c1 | 53.8% | 31% | 83.4% | 88.5% | 50.2% | 60.4% | 77.5% | 87.7% | 85.1% | 66.3% | – | 78.9% | 35.1% | 63.5% | 90.8% | 30.3% | 103% | 70.7% | – | –
CC1CN(Cc2ccco2)C(=S)N(c2ccccc2)C1=O (configuration not stated) | 110% | 62.7% | 97.8% | 106% | 111% | 105% | 92.3% | 90.8% | 99.6% | 98.2% | 93.4% | 62.2% | 93.4% | 86.5% | 100% | 94.1% | 102% | 93.2% | – | –
COc1nc2c(cc1S(=O)(=O)c1ccccc1)CCc1c-2cnn1-c1ccc(Cl)cc1 | 110% | 97.2% | 96.8% | 95.3% | 96.2% | 104% | 88.3% | 100% | 97.5% | 93.8% | – | 92.3% | 92.1% | 88.2% | 94.8% | 96.2% | 88.8% | 88.7% | 106% | –
Cc1cc2cc3cc(C)c(N(C)C)cc3[n+](C)c2cc1N(C)C | 24.2% | 44.7% | 19.9% | 57.1% | 25% | 11.7% | 16.6% | 9.99% (active) | 41.2% | 65.6% | 16.6% | 35.4% | 12.3% | 4.2% (active) | 42.1% | 25.9% | 39.6% | 56% | – | –
